Targets with a hit are over-represented here; the source holds about 8,800 in all. About 0.5% of all pairs of compound and target were hits.
Assays:
Assay in all cases: log2 fold change, soluble protein after heating vs DMSO (PISA); higher = thermal stabilisation; K562 lysate, 10 uM; active = over 0.2 and 3.5 SD of the protein, either way, in both replicates (recomputed)
[1] = compound: C1=CC=C(C=C1)[C@H](COC2=CC3=C(C=C2)NC(=O)N3)NC(=O)C4=CC=CN(C4=O)CC5=CC(=C(C=C5)F)F
Outline: (§1)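 K562 pellets were dounce-homogenised in PBS pH 7.4 containing 1 mM MgCl2, and the crude extract, at 1 mg/mL protein, was exposed to 10 μM compound for 30 min. Aliquots were heated for 3 min across 48°C-58°C, pooled, brought to 0.5% NP-40 at 4°C and spun at 21,000xg for 90 min, with the supernatant taken as soluble protein. TMTpro 16plex LC-MS/MS with equalised channel sums quantified that protein. Values are log-two fold changes in thermal stability relative to solvent controls, taken from duplicates.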

[2] = compound: CC1=C(SC2=C1C(=N[C@H](C3=NN=C(N32)C)CC(=O)N)C4=CC=C(C=C4)Cl)C
Outline: as §1

[3] = compound: CC1=C2C(=CC=C1)N=C(N(C2=O)C3=CC=CC=C3C)CN4C=NC5=C(N=CN=C54)N
Outline: as §1

[4] = compound: Cc1sc2c(c1C)C(c1ccc(Cl)cc1)=N[C@@H](CC(=O)OC(C)(C)C)c1nnc(C)n1-2
Outline: as §1

[5] = compound: c1ccc([C@@H]2C[C@H]2NC2CCNCC2)cc1
Outline: as §1

Measured: log2 fold change

ABCA3 (UniProt Q99758)
Sequence of UniProt Q99758 (Q99758 whole entry, looked up): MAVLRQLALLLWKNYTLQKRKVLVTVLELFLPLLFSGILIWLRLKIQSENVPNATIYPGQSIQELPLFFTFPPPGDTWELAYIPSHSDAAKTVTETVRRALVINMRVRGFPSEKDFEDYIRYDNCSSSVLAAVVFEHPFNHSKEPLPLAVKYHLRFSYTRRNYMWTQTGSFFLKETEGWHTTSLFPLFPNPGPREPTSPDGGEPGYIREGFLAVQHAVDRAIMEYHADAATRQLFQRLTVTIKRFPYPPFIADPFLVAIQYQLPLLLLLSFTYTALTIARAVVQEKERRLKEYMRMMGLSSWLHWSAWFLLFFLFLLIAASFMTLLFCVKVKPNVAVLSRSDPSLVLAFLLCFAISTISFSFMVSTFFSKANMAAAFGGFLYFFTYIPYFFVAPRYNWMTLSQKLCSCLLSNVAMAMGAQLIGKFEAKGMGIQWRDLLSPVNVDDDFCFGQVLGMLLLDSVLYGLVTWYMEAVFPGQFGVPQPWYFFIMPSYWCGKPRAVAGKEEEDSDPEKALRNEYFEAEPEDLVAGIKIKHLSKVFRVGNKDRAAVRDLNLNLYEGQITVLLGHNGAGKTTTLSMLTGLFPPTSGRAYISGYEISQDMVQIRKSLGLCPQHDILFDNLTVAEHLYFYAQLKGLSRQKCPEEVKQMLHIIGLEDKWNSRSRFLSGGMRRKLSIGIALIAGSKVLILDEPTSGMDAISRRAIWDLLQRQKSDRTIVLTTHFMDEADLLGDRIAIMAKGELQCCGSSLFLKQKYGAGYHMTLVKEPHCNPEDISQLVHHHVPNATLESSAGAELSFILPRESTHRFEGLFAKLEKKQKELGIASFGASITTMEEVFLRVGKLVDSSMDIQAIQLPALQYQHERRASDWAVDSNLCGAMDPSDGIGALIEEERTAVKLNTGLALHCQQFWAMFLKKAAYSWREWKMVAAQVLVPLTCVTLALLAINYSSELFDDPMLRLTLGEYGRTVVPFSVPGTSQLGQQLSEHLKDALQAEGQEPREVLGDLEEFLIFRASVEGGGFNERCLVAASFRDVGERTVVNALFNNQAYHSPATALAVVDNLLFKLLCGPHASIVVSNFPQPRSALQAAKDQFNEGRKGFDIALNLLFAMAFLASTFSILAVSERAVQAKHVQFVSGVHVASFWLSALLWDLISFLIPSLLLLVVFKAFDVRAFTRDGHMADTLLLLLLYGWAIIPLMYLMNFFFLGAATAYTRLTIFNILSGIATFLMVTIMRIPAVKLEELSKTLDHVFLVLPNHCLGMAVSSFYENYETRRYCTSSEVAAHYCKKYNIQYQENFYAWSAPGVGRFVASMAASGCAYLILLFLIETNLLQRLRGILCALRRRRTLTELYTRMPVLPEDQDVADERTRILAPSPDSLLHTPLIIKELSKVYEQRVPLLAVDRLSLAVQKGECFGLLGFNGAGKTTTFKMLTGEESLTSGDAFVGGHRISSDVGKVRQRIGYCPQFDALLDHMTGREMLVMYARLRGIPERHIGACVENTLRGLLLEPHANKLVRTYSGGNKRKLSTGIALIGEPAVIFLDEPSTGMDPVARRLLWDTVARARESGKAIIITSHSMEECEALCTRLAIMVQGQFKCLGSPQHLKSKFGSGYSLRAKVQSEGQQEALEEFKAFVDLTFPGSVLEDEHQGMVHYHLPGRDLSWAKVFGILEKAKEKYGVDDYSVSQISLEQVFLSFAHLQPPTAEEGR
inactive: [1] 0.112 | [2] 0.038 | [3] 0.006 | [4] -0.01 | [5] -0.005

AIMP2 isoform 2 (UniProt Q13155)
inactive: [1] 0.182 | [2] 0.029

ALDH1A1 (UniProt P00352)
inactive: [1] -0.032 | [2] 0.006 | [3] -0.028 | [4] -0.011 | [5] 0.045

AIMP1 isoform 2 (UniProt Q12904)
inactive: [1] -0.033 | [2] 0.01 | [3] 0.006 | [4] 0.029 | [5] 0.044

ALG3 (UniProt Q92685)
inactive: [1] 0.002 | [2] -0.006 | [3] 0.048 | [4] -0.035 | [5] -0.127

ALDH18A1 (UniProt P54886)
inactive: [1] -0.018 | [2] -0.032 | [3] 0.019 | [4] -0.005 | [5] 0.034

ACACB (UniProt O00763)
inactive: [1] -0.018 | [2] 0.002 | [3] 0.01 | [4] 0.074 | [5] 0.014

AK1 (UniProt P00568)
inactive: [1] -0.032 | [2] 0.024 | [3] -0.009 | [4] 0.012 | [5] 0.2

ADK, A0A5F9ZH76
inactive: [1] -0.136 | [2] 0.197

ALDH2 (UniProt P05091)
inactive: [1] 0.029 | [2] -0.028 | [3] -0.022 | [4] -0.018 | [5] 0.01

ARL15 (UniProt Q9NXU5)
Sequence of UniProt Q9NXU5 (Q9NXU5 whole entry, looked up): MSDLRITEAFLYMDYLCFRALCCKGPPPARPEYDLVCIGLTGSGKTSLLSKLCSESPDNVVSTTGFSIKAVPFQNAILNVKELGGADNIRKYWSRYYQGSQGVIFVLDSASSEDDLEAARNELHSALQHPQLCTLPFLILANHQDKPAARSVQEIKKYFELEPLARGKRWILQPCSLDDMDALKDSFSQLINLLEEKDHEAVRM
inactive: [1] 0.02 | [2] -0.005 | [3] 0.018 | [4] -0.009 | [5] 0.269

ACTG1 (UniProt I3L4N8)
inactive: [1] -0.042 | [2] -0.082 | [3] -0.098 | [4] -0.245 | [5] 0.218

ARHGAP25 isoform 4 (UniProt P42331)
inactive: [1] 0.013 | [2] 0.016 | [3] 0.012 | [4] -0.046 | [5] 0.035

AMD1 (UniProt P17707)
inactive: [1] -0.027 | [2] 0.01 | [3] -0.017 | [4] 0.005 | [5] -0.019

AKR1B1 (UniProt P15121)
inactive: [1] 0.015 | [2] 0.066 | [3] 0.059 | [4] -0.146 | [5] -0.049

AHCYL1 (UniProt O43865)
inactive: [1] -0.011 | [2] -0.003 | [3] -0.011 | [4] 0.034 | [5] 0.006

AKR1C2 (UniProt P52895)
inactive: [1] -0.012 | [2] 0.047 | [3] 0.047 | [4] -0.184 | [5] -0.107

ADK (UniProt P55263)
inactive: [1] 0.059 | [2] -0.035 | [3] 0.051 | [4] -0.036 | [5] -0.133

ALDH5A1 isoform 2 (UniProt P51649)
Sequence of UniProt P51649 (P51649 whole entry, looked up): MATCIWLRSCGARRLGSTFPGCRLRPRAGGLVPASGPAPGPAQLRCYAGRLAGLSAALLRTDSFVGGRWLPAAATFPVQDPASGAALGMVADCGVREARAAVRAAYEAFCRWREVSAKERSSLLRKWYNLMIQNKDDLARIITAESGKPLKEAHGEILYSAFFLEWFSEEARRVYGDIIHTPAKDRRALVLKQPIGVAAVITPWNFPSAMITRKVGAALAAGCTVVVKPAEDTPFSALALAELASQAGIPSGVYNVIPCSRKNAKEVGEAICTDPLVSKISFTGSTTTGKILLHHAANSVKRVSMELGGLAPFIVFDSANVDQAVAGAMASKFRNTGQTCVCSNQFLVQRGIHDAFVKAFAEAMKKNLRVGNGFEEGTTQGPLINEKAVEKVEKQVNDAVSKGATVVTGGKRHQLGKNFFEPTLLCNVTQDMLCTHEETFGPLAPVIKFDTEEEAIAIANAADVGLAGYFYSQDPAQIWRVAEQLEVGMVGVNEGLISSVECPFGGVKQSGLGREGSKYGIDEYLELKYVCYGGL
inactive: [1] -0.029 | [2] -0.018 | [3] -0.017 | [4] 0.004 | [5] 0.075

AP3D1 isoform 5 (UniProt O14617)
Sequence of UniProt O14617 (O14617 whole entry, looked up): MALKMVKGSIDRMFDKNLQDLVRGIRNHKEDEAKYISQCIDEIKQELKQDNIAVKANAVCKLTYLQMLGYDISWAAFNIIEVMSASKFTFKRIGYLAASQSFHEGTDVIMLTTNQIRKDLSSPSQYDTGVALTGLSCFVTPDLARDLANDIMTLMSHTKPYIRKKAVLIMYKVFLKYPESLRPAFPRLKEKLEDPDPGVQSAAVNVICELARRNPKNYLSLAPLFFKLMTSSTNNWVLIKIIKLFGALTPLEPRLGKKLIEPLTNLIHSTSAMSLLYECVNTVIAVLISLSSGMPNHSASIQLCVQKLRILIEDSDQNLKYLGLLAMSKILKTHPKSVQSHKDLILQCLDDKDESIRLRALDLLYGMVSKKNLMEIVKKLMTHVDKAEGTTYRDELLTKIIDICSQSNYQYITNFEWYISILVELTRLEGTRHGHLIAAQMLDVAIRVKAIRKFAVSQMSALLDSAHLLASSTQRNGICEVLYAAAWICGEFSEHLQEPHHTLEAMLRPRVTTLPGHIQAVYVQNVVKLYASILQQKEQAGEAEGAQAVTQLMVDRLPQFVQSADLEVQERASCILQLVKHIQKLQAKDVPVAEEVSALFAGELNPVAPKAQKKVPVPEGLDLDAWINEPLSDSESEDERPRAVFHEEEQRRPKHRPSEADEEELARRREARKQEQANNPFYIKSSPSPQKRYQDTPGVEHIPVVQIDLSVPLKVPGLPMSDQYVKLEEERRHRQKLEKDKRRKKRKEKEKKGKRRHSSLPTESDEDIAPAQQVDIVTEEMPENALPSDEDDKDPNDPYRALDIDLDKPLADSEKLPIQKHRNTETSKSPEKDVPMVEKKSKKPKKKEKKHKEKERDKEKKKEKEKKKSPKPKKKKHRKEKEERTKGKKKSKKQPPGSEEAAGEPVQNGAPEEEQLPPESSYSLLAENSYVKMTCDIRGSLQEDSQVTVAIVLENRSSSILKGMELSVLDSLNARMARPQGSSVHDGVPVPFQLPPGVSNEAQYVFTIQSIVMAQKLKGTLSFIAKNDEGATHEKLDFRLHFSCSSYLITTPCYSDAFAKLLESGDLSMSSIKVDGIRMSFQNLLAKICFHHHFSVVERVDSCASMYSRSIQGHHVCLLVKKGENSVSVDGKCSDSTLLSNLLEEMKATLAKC
inactive: [1] 0.042 | [2] -0.027 | [3] 0.003 | [4] 0.025 | [5] -0.028

AKAP8 (UniProt O43823)
Sequence of UniProt O43823 (O43823 whole entry, looked up): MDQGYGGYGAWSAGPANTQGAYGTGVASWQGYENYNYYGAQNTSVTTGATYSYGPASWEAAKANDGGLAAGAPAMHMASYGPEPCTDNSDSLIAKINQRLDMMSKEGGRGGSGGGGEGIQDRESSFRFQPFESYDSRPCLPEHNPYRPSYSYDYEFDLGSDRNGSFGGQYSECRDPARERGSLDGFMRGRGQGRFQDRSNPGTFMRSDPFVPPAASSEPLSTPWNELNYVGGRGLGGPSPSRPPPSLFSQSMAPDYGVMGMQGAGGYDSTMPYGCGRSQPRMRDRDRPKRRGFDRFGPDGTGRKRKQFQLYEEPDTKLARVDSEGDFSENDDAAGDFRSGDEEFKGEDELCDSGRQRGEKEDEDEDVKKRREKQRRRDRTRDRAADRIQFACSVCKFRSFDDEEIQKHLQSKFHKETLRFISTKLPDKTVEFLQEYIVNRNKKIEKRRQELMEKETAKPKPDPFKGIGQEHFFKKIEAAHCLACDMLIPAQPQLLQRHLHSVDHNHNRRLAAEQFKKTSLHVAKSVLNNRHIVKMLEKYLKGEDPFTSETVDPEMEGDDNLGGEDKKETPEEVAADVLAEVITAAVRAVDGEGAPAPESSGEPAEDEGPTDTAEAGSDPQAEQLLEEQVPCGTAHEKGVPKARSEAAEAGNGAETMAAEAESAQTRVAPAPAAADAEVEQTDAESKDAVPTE
inactive: [1] -0.02 | [2] 0.073 | [3] -0.016 | [4] -0.009 | [5] -0.014

ARHGAP21 (UniProt Q5T5U3)
inactive: [1] 0.031 | [2] 0.117 | [3] 0.031 | [4] 0.008 | [5] 0.124

AIP (UniProt O00170)
inactive: [1] 0.012 | [2] -0.023 | [3] -0.006 | [4] 0.025 | [5] 0.125

ALDH1B1 (UniProt P30837)
inactive: [1] 0.143 | [2] -0.021 | [3] 0.006 | [4] 0.049 | [5] 0.019

ACSL4 (UniProt O60488)
Sequence of UniProt O60488 (O60488 whole entry, looked up): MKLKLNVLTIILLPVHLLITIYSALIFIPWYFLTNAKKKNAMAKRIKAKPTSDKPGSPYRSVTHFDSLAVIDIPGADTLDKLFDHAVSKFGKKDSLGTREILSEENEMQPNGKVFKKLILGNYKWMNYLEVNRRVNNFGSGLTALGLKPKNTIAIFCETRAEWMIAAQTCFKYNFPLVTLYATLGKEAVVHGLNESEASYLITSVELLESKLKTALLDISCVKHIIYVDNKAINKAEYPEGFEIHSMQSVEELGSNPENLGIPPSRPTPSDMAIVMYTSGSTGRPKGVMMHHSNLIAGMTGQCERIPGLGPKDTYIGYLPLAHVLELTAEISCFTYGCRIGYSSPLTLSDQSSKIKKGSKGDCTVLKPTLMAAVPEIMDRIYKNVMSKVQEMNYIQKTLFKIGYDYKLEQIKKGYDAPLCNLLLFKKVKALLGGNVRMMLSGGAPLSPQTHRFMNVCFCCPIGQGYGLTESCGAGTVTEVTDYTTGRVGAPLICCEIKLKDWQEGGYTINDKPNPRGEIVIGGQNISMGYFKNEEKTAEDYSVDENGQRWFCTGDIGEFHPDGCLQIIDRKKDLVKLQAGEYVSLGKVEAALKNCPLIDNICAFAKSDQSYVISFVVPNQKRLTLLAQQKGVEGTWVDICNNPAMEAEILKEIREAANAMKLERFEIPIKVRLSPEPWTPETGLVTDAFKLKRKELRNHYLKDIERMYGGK
inactive: [1] -0.058 | [2] 0.046 | [3] 0.032 | [4] -0.106 | [5] 0.038

— the supplement of paper PMC10849652
